Screening data from PubChem BioAssay.
Shown are actives, neighbours in structure and some others; about 7% of the full set was active somewhere.
D3 antag – qHTS of D3 Dopamine Receptor Antagonist: qHTS. D(3) dopamine receptor (Homo sapiens), P35462. D3R cells, DiscoveRx beta-arrestin luminescence, antagonist mode; active compounds read low. max response, negative = inhibition, %. actives 2.5% (n = 360,000); in the data active = max response below about -50%; inconclusive = no clear call, values can overlap the other calls; also: % is scaled to controls: 0 for no effect and ±100 for the full control effect
Target sequence (P35462 whole entry, looked up): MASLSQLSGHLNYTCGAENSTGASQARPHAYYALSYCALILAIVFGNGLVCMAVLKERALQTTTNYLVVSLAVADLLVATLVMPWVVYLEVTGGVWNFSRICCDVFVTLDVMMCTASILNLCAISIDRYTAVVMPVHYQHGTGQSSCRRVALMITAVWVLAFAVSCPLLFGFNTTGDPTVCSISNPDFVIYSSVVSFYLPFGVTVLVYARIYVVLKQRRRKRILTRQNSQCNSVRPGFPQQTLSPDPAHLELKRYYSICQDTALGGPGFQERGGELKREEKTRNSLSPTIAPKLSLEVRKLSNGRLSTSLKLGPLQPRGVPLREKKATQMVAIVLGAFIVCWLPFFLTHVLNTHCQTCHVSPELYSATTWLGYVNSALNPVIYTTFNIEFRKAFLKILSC
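Cells expressing the human receptor were seeded at 1500 cells/well, incubated overnight at 37 degrees C in 5% CO2, then exposed to library compounds with dopamine controls for 90 minutes at 37 degrees C before luminescent detection.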
IL1B secr inh – qHTS for Inhibitors of Inflammasome Signaling: IL-1-beta AlphaLISA Primary Screen. THP-1 LPS/ATP IL-1B secretion, AlphaLISA, 16 h; active compounds read low. activity change, % at 57.5 µM. actives 4.7% (n = 360,000). AID 743279, 2014; in the data active = activity change below about -50%; inconclusive = mostly about -30% to -49%; also: % is scaled to controls: 0 for no effect and ±100 for the full control effect
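THP-1 cells pretreated 1 hr with compounds (up to 57.5 uM final), then stimulated with LPS (250 ng/mL final) plus ATP (1.25 mM final); secreted IL-1B measured by AlphaLISA after 16 hr, decreased signal indicating inhibition.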
ATXN2 expr inh – Primary qHTS for Inhibitors of ATXN expression; HEK-293 ATXN2-luciferase reporter, luminescence, 24 h; Potency, µM (doses to about 57 µM), without a hit: top-dose activity change, negative = inhibition, most hits filed as inhibitors; actives 0.72% (n = 360,000); AID 1745845, 2022; also: potency is read from the fitted curve at half-maximal effect; % is scaled to controls: 0 for no effect and ±100 for the full control effect; nearly all actives have a fitted effect of over 55% in size
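qHTS (up to 57 uM final) was run with 24 h compound exposure of reporter cells at 37 °C. Each well was multiplexed: SteadyGlo luminescence measured ATXN2-luciferase expression after a fluorogenic Gly-Phe-AFC viability readout (25 uM final).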
Integrin act MD – qHTS for Activators of Integrin-Mediated Alleviation for Muscular Dystrophy. Potency, µM (titrated, usually from 38.3 µM), inactives show at the top dose activation, usual class: activators. AID 624291, 2012. actives 0.064% (n = 350,000). alpha7betagal myoblasts, beta-gal FDG fluorescence, 48 h;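 also: potency is read from the fitted curve at half-maximal effect; 100% = response of the positive control SU9516; nearly all actives have a fitted effect of over 60% in size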
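alpha7betagal+/- myoblasts (passage 13, 250/well) treated 48 h at 37C with compounds at 1:260 dilution of DMSO stock. Lysed, then beta-galactosidase activity read as FDG fluorescence (ex 480/em 540) after 30 min, with pre-read for autofluorescence.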
D3 ag – qHTS of D3 Dopamine Receptor Agonist: qHTS. D(3) dopamine receptor (Homo sapiens), P35462. D3R DiscoveRx beta-arrestin cells, luminescence, 90 min. max activation, %. actives 0.58% (n = 410,000). AID 652048, 2013; in the data active = max activation above about 30%; also: 0% is about no effect
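Cells at 1500/well, incubated overnight, then treated with pinned compounds (dopamine as control) for 90 min at 37 degrees C. DiscoveRx reagent added for 30 - 60 minutes at room temperature; luminescence read.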
ATXN viability – Viability Counterscreen for Primary qHTS for Inhibitors of ATXN expression. S2 cells (HEK-293 line with an ATXN2-luciferase reporter) viability, CellTiter-Fluor protease fluorescence, 24 h. Potency, µM (titrated, usually from 56.7 µM), usual class: cytotoxic. actives 0.49% (n = 400,000). AID 651635, 2014; also: potency is read from the fitted curve at half-maximal effect; nearly all actives have a fitted effect of over 40% in size
* marks the source's active call; other numbers are inactive results; i = inactive; ? = inconclusive; . = no result given; [ ] = remark or other dose. Unless noted, calls follow the shape of the dose curve; as a rule, active = well fitted curve in the direction sought with a large enough effect; inconclusive = small, poorly fitted or top-dose-only effect, or another doubt; inactive = no such curve, though single readings can be large; an effect the other way counts as inactive or inconclusive.

SMILES	D3 antag	IL1B secr inh	ATXN2 expr inh	Integrin act MD	D3 ag	ATXN viability
Cc1nc(NC(=O)CN2CCOCC2)sc1-c1ccccc1	12.1	-19.7	34.4%	-24.3%	-0.6	?
COC(=O)C1C(=O)OC(C)(C)C1C(C)C(=O)c1ccccc1 (centres undefined)	-1.4	10.2	2.0%	-2.7%	7.3	i
CCCCCCN1CCN(C2CN(Cc3cn(Cc4ccccc4)nn3)S(=O)(=O)C2)CC1 (centres undefined)	-50.9*	-14.6	-0.7%	.	-10.1	i
CCCOC1CCCN(C(=O)c2ccc(OC3CCN(C(=O)COC)CC3)cc2)C1 (centres undefined)	6.6	i	10.3%	0.0%	-6.3	i
CN(CC(=O)NCc1ccncc1)S(=O)(=O)c1ccccc1	2.5	3.1	9.7%	-22.1%	6.7	i
OC(COc1ccc(Cl)c2ccccc12)CN1CCN(c2ccccn2)CC1 (centres undefined)	5.4	-12.4	-4.4%	-59.3%	72.3*	i
CCOC(=O)C1=C(C)NC(C)=C(C(=O)OCC)C1C(=O)OCC(=O)NCCc1ccccc1	-1.5	-55.2*	-20.2%	8.2%	-9.1	?
COc1ccccc1C(=O)NCCN1CCN(c2ccccc2)CC1	0.0	24.0	.	13.1%	41.7*	i
CC1CCCN(C(C(=O)NC2CCCCC2)c2cc3c(cc2[N+](=O)[O-])OCO3)C1 (centres undefined)	-9.8	-59.1*	16.8%	0.3%	-3.2	i
COc1cccc(OC)c1C(=O)Oc1ccc2c(c1)O/C(=C\c1ccncc1)C2=O	-8.2	-100.7*	?	-54.5%	-1.4	?
Nc1nc(NC(=O)c2cccc(S(=O)(=O)N3CCCCCC3)c2)nc(-c2ccccc2)n1	-17.6	47.1	-16.8%	7.8%	34.1*	i
COc1ccccc1NC(=O)N1CCc2c([nH]c3ccccc23)C1C(F)(F)F (centres undefined)	-2.0	-60.5*	-6.9%	-3.4%	-8.6	i
COc1ccccc1/C=C/C(=O)NCC(=O)N/N=C/c1cc(Br)ccc1OC	-71.4*	102.9	?	-45.3%	-22.3	?
Cc1cccc(NC(=O)CN2CCC(C(=O)c3ccc4c(c3)OCCO4)CC2)c1	0.0	?	-33.3%	-16.1%	-10.6	i
CCCC(C(=O)NC1CCCC1)N(C(=O)c1snc(C(N)=O)c1N)c1ccc(OCC)cc1 (centres undefined)	?	-59.3*	-31.4%	0.0%	-9.6	?
CC1CCN(CCC(=O)N2CCCc3c2c(=O)oc2ccc(O)cc32)CC1	-63.1*	-23.1	5.1%	-11.7%[7.66 µM]	-7.5	i
Nn1c(SCC(=O)Nc2ccccc2F)nc2ccccc2c1=O	35.4	-10.4	-4.1%	23.5%	39.8*	i
Cc1ccccc1CN1[C@@H](Cc2ccccc2)COCCS1(=O)=O	14.5	-13.8	-6.8%	14.9%	-0.3	i
S=C(NCCc1ccccc1)N1CCn2cccc2C1c1cccnc1 (centres undefined)	-4.9	-66.0*	6.6%	0.0%	-7.3	i
O=C(CSc1nnc(Cc2cc(=O)[nH]c(=O)[nH]2)n1-c1ccccc1)N1CCCC1	-5.0	-7.3	-7.6%	5.6%	-4.6	i
CCC[C@@H](CN[C@@H](CNC)[C@H](C)CC)NCC1CCC(C(C)(C)C)CC1 (some centres undefined)	-5.6	-52.5*	?	-41.3%	5.1	.
COc1ccc(N(C(=O)c2snc(C(N)=O)c2N)C(C(=O)NC2CCCC2)c2ccco2)c(OC)c1 (centres undefined)	-16.6	-70.0*	-19.5%	18.3%	-3.4	i
CC(=C/c1ccccc1)/C=N/NC(=O)CSc1nc(C)cc(C)n1	13.5	16.5	-18.0%	14.6%	-0.4	i
COc1cccc(NS(=O)(=O)NC(=O)c2cn(C)c3ccccc23)c1	8.2	26.4	9.8%	-6.4%	0.3	i
CCn1c(CCCOc2ccc(Cl)cc2Cl)nnc1SCC(=O)Nc1cc(F)ccc1C	34.3	-59.4*	0.8%	-36.6%	14.3	i
SMILES	D3 antag	IL1B secr inh	ATXN2 expr inh	Integrin act MD	D3 ag	ATXN viability
CCCCCCCCNS(=O)(=O)CCNCc1ccccc1	-18.1	?	-8.6%	-21.9%	5.2	i
O=C(CCN1CCCCO1)NC1CCCc2c1cnn2-c1ccc(F)cc1F (centres undefined)	-2.5	37.6	.	1.8%	-0.3	i
CCOC(=O)c1nc(C)n(-c2cc(Cl)ccc2Cl)n1	23.3	-11.7	6.1%	7.2%	0.4	i
COc1ccccc1CNC(=O)COC(=O)CSc1ccc(C)c(C)c1	4.1	11.6	2.7%	-19.7%	8.1	i
O=S1(=O)CC(N2CCN(CCO)CC2)CN1Cc1ccc(F)cc1 (centres undefined)	0.0	10.7	3.1%	.	-0.4	i
CC(C)(C)C1CCC(OCC(O)CN2CCN(Cc3ccccc3)CC2)CC1 (centres undefined)	?	-20.3	0.0%	-57.8%	-7.2	?
Cc1ccc2nc(-c3ccc(NC(=O)COC(=O)c4ccco4)cc3)sc2c1	1.3	-50.6*	-19.6%	-18.2%	6.4	i
Nc1nc(Nc2ccc(S(N)(=O)=O)cc2)nn1C(=O)c1c(F)cccc1F	.	.	12.2µM*	.	.	.
CN1c2ccc([N+](=O)[O-])cc2N(C)C1(C)c1ccccc1 (centres undefined)	-62.1*	-13.8	-11.9%	0.0%	-20.2	?
CCN(CC)c1cc(C)c2cc(NC(=O)c3ccc(OC)c(OC)c3)ccc2n1	.	.	-5.7%	.	2.7	?
CC(C)Cc1ccc([C@@H](C)C(=O)NS(C)(=O)=O)cc1	.	.	.	.	-3.1	.
COc1ccc(CC2C(=O)NC(C)C(=O)N(C)C3Cc4ccc(cc4)Oc4cc(ccc4O)CC(C(=O)NC(C)C(=O)NC(C)C(=O)N2C)N(C)C3=O)cc1 (centres undefined)	1.9	-99.7*	0.238µM*	-53.5%	2.0	0.0597µM*
O=C(CN(C(=O)CCC(=O)Nc1ccccn1)c1ccc2c(c1)OCO2)NCc1ccc(F)cc1	-0.7	1.0	-23.3%	5.0%	-7.7	i
Cc1ccc(C)c(Cn2c(=O)n(-c3ccc(Cl)cc3)c(=O)c3c(C)c(C)sc32)c1	.	.	-6.5%	.	-2.0	i
CC(C)c1ccc(CNc2nnnn2C)cc1	6.2	-10.5	.	-22.0%	1.9	i
Cc1ccccc1-c1ccc(=O)n(CC(=O)Nc2ccc(-n3cnnn3)cc2)n1	-17.4	11.5	2.8%	5.5%	-0.8	i
